# The supplement of paper PMC6522484
# ± gives the standard deviation of the averaged measurements.
# What was measured:
# [1] = system: DLD1; assay: cell viability (CellTiter-Glo) relative to plate median (fraction of plate median); higher = more viable cells; settings: 5 µM; treatment time 24 h; reporter: 7TFP
# Summary of the method: (§1)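 Colorectal cancer cell lines stably transduced with lentiviral TCF/Wnt firefly luciferase reporters (7TFP or TCF4/Wnt) were seeded in 384-well plates. 24 h later they received library compounds at a final 5 µM for 24 h. Parallel plates were read for firefly luciferase or CellTiterGlo luminescence on a Tecan F500 reader. Each well's signal was normalised to the plate median (webcellHTS2, additive, no log transformation), and the mean of two independent replicates is reported.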
# [2] = system: HCT116; assay: as above; settings: 5 µM; treatment time 24 h; reporter: TCF4/Wnt
# Summary of the method: as §1
# [3] = system: SW480; assay: as above; settings: 5 µM; treatment time 24 h; reporter: 7TFP
# Summary of the method: as §1
# [4] = system: DLD1; assay: TCF/Wnt firefly luciferase reporter signal relative to plate median (fraction of plate median); higher = higher Wnt reporter signal; settings: 5 µM; treatment time 24 h; reporter: 7TFP
# Summary of the method: as §1
# [5] = system: SW480; assay: as above; settings: 5 µM; treatment time 24 h; reporter: 7TFP
# Summary of the method: as §1
Structure (SMILES),cell viability [1],cell viability [2],cell viability [3],TCF/Wnt firefly luciferase reporter signal [4],TCF/Wnt firefly luciferase reporter signal [5]
C=C(C)[C@@H]1C[C@H](O)[C@]2(C(=O)O[C@@H]3O[C@H](CO[C@@H]4O[C@H](CO)[C@@H](O[C@@H]5O[C@@H](C)[C@H](O)[C@@H](O)[C@H]5O)[C@H](O)[C@H]4O)[C@@H](O)[C@H](O)[C@H]3O)CC[C@]3(C)[C@H](C[C@H]4OC(=O)C[C@@H](O)[C@]5(C)[C@@H]4[C@@]3(C)CC[C@H]5C(=C)C)[C@@H]12 [22alpha-hydroxychiisanoside (4)],0.87 ± 0.055,0.878 ± 0.06,0.937 ± 0.033,0.803 ± 0.0042,0.951 ± 0.029
C[N+]1(C)[C@@H]2CC[C@H]1C[C@@H](OC(=O)C(O)c1ccccc1)C2 (stereo not given in full),1.08 ± 0.035,0.941 ± 0.079,1.085 ± 0.0071,1.1 ± 0.042,1.01 ± 0.15
Nc1cc(N2CCCCC2)nc(N)[n+]1[O-],1.01 ± 0.047,0.972 ± 0.054,1 ± 0.04,1.04 ± 0.11,0.943 ± 0.062
c1ccc(CC2=NCCN2)cc1,0.994 ± 0.066,1.04 ± 0.075,0.9775 ± 0.00071,0.952 ± 0.082,1.01 ± 0.12
O=C1C=C2CC3(O)COc4c(ccc(O)c4O)C3=C2C=C1O (stereo not given),0.988 ± 0.073,1.04 ± 0.065,1.06 ± 0.13,0.943 ± 0.081,1.05
CC(=O)OCC(=O)[C@@]1(O)[C@H](C)C[C@H]2[C@@H]3CCC4=CC(=O)C=C[C@]4(C)[C@@]3(F)[C@@H](O)C[C@@]21C,1.06 ± 0.085,0.952 ± 0.054,1.02 ± 0.088,0.958 ± 0.037,0.969 ± 0.044
Cc1cccc2c3c(ccc12)C1=C(C(=O)C3=O)[C@@H](C)CO1,0.936 ± 0.1,0.825 ± 0.011,1.03 ± 0.014,0.955 ± 0.15,1.08 ± 0.15
N[C@H](Cc1ccccc1)C(=O)O,1.03 ± 0.066,1.07 ± 0.064,1.01 ± 0.078,1.17 ± 0.05,1 ± 0.15
O=C1CN(/N=C/c2ccc([N+](=O)[O-])o2)C(=O)N1,1.03 ± 0.11,1.02 ± 0.037,0.949,0.954 ± 0.043,0.995 ± 0.12
CC1(C)O[C@H]2CC(=O)OC[C@]23[C@H]2CC[C@@]4(C)[C@H](c5ccoc5)OC(=O)[C@H]5O[C@]54[C@]2(C)C(=O)C[C@@H]13,1.01 ± 0.045,1.07 ± 0.064,1.05 ± 0.05,0.944 ± 0.03,0.98 ± 0.099
COc1cc2nc(N3CCN(C(=O)c4ccco4)CC3)nc(N)c2cc1OC,1.01 ± 0.097,1.02 ± 0.036,1.01 ± 0.018,1.11 ± 0.014,1.09 ± 0.028
Cc1onc(-c2ccccc2Cl)c1C(=O)N[C@@H]1C(=O)N2[C@@H]1SC(C)(C)[C@@H]2C(=O)O,1.02 ± 0.17,1.02 ± 0.06,0.994 ± 0.037,1.02 ± 0.035,0.952 ± 0.058
CC1=CCCC(C)=CCC(C)(C)C=CC1 [HUMULENE (alpha)],0.978 ± 0.013,1.01 ± 0.027,0.965 ± 0.021,1.04,1.15 ± 0.13
COc1cc(-c2oc3cc(O)ccc3c(=O)c2O)ccc1O,1.03 ± 0.014,1.12 ± 0.078,1.055 ± 0.0071,1 ± 0.098,1.07 ± 0.035
CC(=O)C1=C(O)C=C2Oc3c(C(C)=O)c(O)c(C)c(O)c3C2(C)C1=O (stereo in doubt),0.995 ± 0.035,1.04 ± 0.028,0.968 ± 0.018,1.2 ± 0.13,0.973 ± 0.052
C#C[C@]1(O)CC[C@H]2[C@@H]3CCc4cc(O)ccc4[C@H]3CC[C@@]21C,0.934 ± 0.016,0.972 ± 0.054,0.9755 ± 0.0092,1.08 ± 0.078,1.04 ± 0.021
Clc1ccc(COC(Cn2ccnc2)c2ccc(Cl)cc2Cl)cc1 (stereo not given),0.944 ± 0.11,0.972 ± 0.0085,0.99 ± 0.029,0.936 ± 0.13,1.03 ± 0.074
NC(=O)c1cc[n+](CC2=C(C(=O)O)N3C(=O)[C@@H](NC(=O)[C@@H](c4ccccc4)S(=O)(=O)[O-])[C@H]3SC2)cc1,1.01 ± 0.055,0.983 ± 0.067,1.07 ± 0.085,0.967 ± 0.17,0.9605 ± 0.0078
CC(=O)CCCCn1c(=O)c2c(ncn2C)n(C)c1=O,0.93 ± 0.015,0.911 ± 0.054,0.94 ± 0.051,1.15 ± 0.085,1.03 ± 0.014
Cc1cc(/C=C/c2ccc3cc(N(C)C)ccc3[n+]2C)c(C)n1-c1ccccc1,0.899 ± 0.057,0.592 ± 0.17,0.852 ± 0.08,0.774 ± 0.1,0.588 ± 0.085
Cc1cn([C@H]2C[C@H](N=[N+]=[N-])[C@@H](CO)O2)c(=O)[nH]c1=O,0.976 ± 0.012,0.958 ± 0.018,1 ± 0.022,0.874 ± 0.02,0.928 ± 0.011
CC(=O)Oc1cc(C)c2c(c1C=O)Oc1c(c(C)c(OC(C)=O)c3c1C(OC(C)=O)OC3=O)OC2=O (stereo not given),1.025 ± 0.0071,0.949 ± 0.039,1.04 ± 0.063,0.875 ± 0.084,1.01 ± 0.099
COc1ccc2c(c1)OC/C(=C/c1ccc(OC)c(OC)c1)C2=O,0.936 ± 0.028,0.989 ± 0.086,0.966 ± 0.028,0.92 ± 0.021,0.972 ± 0.083
C=CCc1ccc(OC(=O)c2ccccc2)c(OC)c1,1.02 ± 0.14,1.07 ± 0.05,1.02 ± 0.063,1.22 ± 0.014,1 ± 0.14
COc1cc(O)c(C(=O)c2ccccc2)cc1O,0.889 ± 0.07,0.84 ± 0.17,1.07 ± 0.15,0.891 ± 0.28,0.845 ± 0.12
COC(=O)/C(=C1/OC(=O)C(c2ccccc2)=C1O)c1ccccc1,1.06 ± 0.057,1.02 ± 0.12,1.07 ± 0.064,1.05 ± 0.14,1.1 ± 0.05
CC(=O)O[C@@H]1C[C@H]2C(C)(C)C(=O)CC[C@]2(C)[C@H]2CC[C@@]3(C)[C@H](c4ccoc4)OC(=O)[C@H]4O[C@]43[C@@]21C,0.999 ± 0.086,0.986 ± 0.011,1.01 ± 0.026,0.949 ± 0.087,0.899 ± 0.021
CCOC(=O)Nc1nc2ccccc2[nH]1,1.03 ± 0.028,0.887 ± 0.016,1.06 ± 0.035,0.971 ± 0.056,0.959 ± 0.0057
